{"source": "PubChem BioAssay AID425", "about": "(Sanford-Burnham Center for Chemical Genomics, 2006)", "note": "“And” between values parts separate entries of the source, which are not always exact repeats. Equal entries are not always repeated. The whole screen tested about 110,000 compounds, of which about 190 (0.17%) were called active. Rule as the data show it: active = inhibition above about 50%; inactive = the rest. What follows is part of a selection rich in actives, with near analogues and random picks from the rest. Entries with a potency or affinity are not part of this list. A structure can be active in one record and inactive in another.", "data": [{"target": "Dual specificity protein phosphatase 6 (Rattus norvegicus) (UniProt Q64346)", "sequence (Q64346 whole entry, looked up)": "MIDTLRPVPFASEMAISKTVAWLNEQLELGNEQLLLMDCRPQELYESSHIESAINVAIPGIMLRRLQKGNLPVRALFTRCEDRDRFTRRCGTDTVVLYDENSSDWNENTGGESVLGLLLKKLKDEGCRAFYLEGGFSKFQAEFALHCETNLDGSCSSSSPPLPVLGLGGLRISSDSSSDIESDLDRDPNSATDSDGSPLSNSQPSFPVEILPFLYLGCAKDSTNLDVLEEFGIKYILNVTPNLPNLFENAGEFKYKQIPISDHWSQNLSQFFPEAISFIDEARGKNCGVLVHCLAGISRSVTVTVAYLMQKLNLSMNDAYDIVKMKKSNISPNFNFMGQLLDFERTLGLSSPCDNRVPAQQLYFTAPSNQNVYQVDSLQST", "experiment": "MKP-3 phosphatase inhibitors, primary screen, biochemical, rat enzyme, in vitro (AID 425);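 also: plate controls were vehicle for no effect and reference inhibitor for full effect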", "conditions": "recombinant MKP-3 phosphatase activity, fluorescence; at 20 µM; stronger effect = higher value", "values": [{"smiles": "CCN1CCN(CCCNC(=O)Cn2cc3c(n2)CCCC3)CC1", "inhibition": "-12% (inactive)"}, {"smiles": "N#Cc1c(N)nc(SCC(=O)c2ccccc2)c(C#N)c1-c1ccc(Cl)cc1", "inhibition": "6.2% (inactive)"}, {"smiles": "COc1ccc(/C=C2\\C=C(c3ccc(Br)cc3)OC2=O)cc1[N+](=O)[O-]", "inhibition": "5.6% (inactive)"}, {"smiles": "O=C(Nc1ccc(-c2nc3ccccc3[nH]2)cc1)c1ccccc1", "inhibition": "-0.7% (inactive)"}, {"smiles": "NC(=O)c1cc(NC(=O)COc2ccc(F)cc2)c(Cl)cc1Cl", "inhibition": "-1.1% (inactive)"}, {"smiles": "O=C(Cc1ccccc1)Nc1ccccc1C(=O)N1CCN(Cc2ccccc2)CC1", "inhibition": "2.5% (inactive)"}, {"smiles": "CN1C(=O)c2oc3ccc(Br)cc3c(=O)c2C1c1ccncc1", "note": "(stereo unspecified)", "inhibition": "2.2% (inactive)"}, {"smiles": "CCOc1ccc2nc(SC3CC(=O)N(c4ccccc4C)C3=O)sc2c1", "note": "(stereo unspecified)", "inhibition": "0.7% (inactive)"}, {"smiles": "COc1ccc(-n2c(O)c(/C=C3\\C=CC=N3)c(=O)[nH]c2=O)cc1", "inhibition": "2.1% (inactive)"}, {"smiles": "O=C(Nc1ccc(-c2nc3ccccc3[nH]2)cc1)c1cc2ccccc2o1", "inhibition": "53.5% (active)"}, {"smiles": "Cc1ccc(-c2ccccc2)n1-c1cccc(C(=O)O)c1", "inhibition": "2.4% (inactive)"}, {"smiles": "COc1ccc(OC)c(CN2C(=O)c3ccccc3C2C(=O)NCc2cccnc2)c1", "note": "(stereo unspecified)", "inhibition": "-10.2% (inactive)"}, {"smiles": "CCOC(=O)c1sc2ncn(C(CC)C(=O)OC)c(=O)c2c1C", "note": "(stereo unspecified)", "inhibition": "-9.8% (inactive)"}, {"smiles": "Cc1ccc(-c2nc(NC(=O)CSc3nnc(C)s3)ns2)cc1", "inhibition": "6.1% (inactive)"}, {"smiles": "CC(C)c1ccc(N2C(=O)NC(=O)/C(=C/c3ccc(I)o3)C2=O)cc1", "inhibition": "12.4% (inactive)"}, {"smiles": "Cc1ccccc1C(=O)Nc1cccc(C(=O)Nc2ccccc2Cl)c1", "inhibition": "0.2% (inactive)"}, {"smiles": "CC(=O)Nc1ccc(S(=O)(=O)NC(CC(=O)O)c2ccc(OC(C)C)cc2)cc1", "note": "(stereo unspecified)", "inhibition": "7.9% (inactive)"}, {"smiles": "Cc1cc(Cl)ccc1OCCCC(=O)NC1CCN(C)CC1", "inhibition": "-4.9% (inactive)"}, {"smiles": "Cn1c(=O)oc2cc(S(=O)(=O)Nc3ccc(Cl)cc3F)ccc21", "inhibition": "-2.1% (inactive)"}, {"smiles": "Cc1cccc(C=Nc2ccccc2O)c1O", "inhibition": "-0.6% (inactive)"}, {"smiles": "CCOC(=O)c1ccc(N2C(=O)C(O)=C(C(C)=O)C2c2ccccn2)cc1", "note": "(stereo unspecified)", "inhibition": "-5.9% (inactive)"}, {"smiles": "Cc1nnc(NC(=O)CSc2cn(Cc3ccccc3)c3ccccc23)s1", "inhibition": "-5.8% (inactive)"}, {"smiles": "Cc1ccc(-n2nc(-c3ccccc3)c3c2C(=O)C=CC3=O)cc1", "inhibition": "38.9% (inactive)"}, {"smiles": "O=C1/C(=C/c2ccccc2[N+](=O)[O-])SC(=S)N1Cc1ccco1", "inhibition": "84.3% (active)"}, {"smiles": "O=c1c2ccccc2nc(-c2ccco2)n1-c1cccc2ccccc12", "inhibition": "2.8% (inactive)"}, {"smiles": "Cc1ccc(C)c(S(=O)(=O)NCc2cccnc2)c1", "inhibition": "-4.3% (inactive)"}, {"smiles": "Cc1ccc(C2SCC(=O)N2CCCN(C)C)cc1", "note": "(stereo unspecified)", "inhibition": "-0.2% (inactive)"}, {"smiles": "O=C(CCCN1CCC(c2ccccc2)C1)c1ccc2c(c1)OCCO2", "note": "(stereo unspecified)", "inhibition": "-3.4% (inactive)"}, {"smiles": "O=c1/c(=C\\c2ccc(-c3cccc(Br)c3)o2)sc2nc3ccccc3n12", "inhibition": "1.3% (inactive)"}, {"smiles": "Cc1ccc(C)n1-c1ccc(O)c(C(=O)O)c1", "inhibition": "100% (active)"}, {"smiles": "O=S(=O)(NCc1ccc(F)cc1)c1ccc2ccccc2c1", "inhibition": "0% (inactive)"}, {"smiles": "C=CCn1c(NC(=O)c2ccccc2)c(C#N)c2nc3ccccc3nc21", "inhibition": "23.5% (inactive)"}, {"smiles": "Cc1c(-c2cccc(Cl)c2)nc2ccccc2c1C(=O)O", "inhibition": "1.1% (inactive)"}, {"smiles": "COc1ccc(/C=C(\\NC(=O)c2ccccc2)C(=O)NCC(C)C)cc1OC", "inhibition": "3% (inactive)"}, {"smiles": "CCSc1nc(-c2cccs2)nc2c1c(=O)n(C)c(=O)n2C", "inhibition": "-4.4% (inactive)"}, {"smiles": "Oc1ccc(N=Cc2ccc(O)c(O)c2)cc1", "inhibition": "69.4% (active) and -3.7% (inactive)"}, {"smiles": "O=C(O)C1Nc2c(Cl)cc(Cl)cc2C2C=CCC12", "note": "(stereo unspecified)", "inhibition": "98.5% (active)"}, {"smiles": "Cc1cc2c(cc1Br)NC(=O)C2=O", "inhibition": "1.5% (inactive)"}, {"smiles": "O=C(O)COc1ccc(N2C(=O)c3c(Cl)c(Cl)c(Cl)c(Cl)c3C2=O)cc1", "inhibition": "2.1% (inactive)"}, {"smiles": "O=C1NC(=O)/C(=C/c2ccc(-c3ccc(O)c(C(=O)O)c3)o2)S1", "inhibition": "105% (active)"}, {"smiles": "CC1=C(C(=O)Nc2cccc(C)c2)C(c2cc(Br)ccc2O)NC(=O)N1", "note": "(stereo unspecified)", "inhibition": "-0.3% (inactive)"}, {"smiles": "CC(C)(C)c1ccc(OCC(=O)NC2CCS(=O)(=O)C2)cc1", "note": "(stereo unspecified)", "inhibition": "3% (inactive)"}, {"smiles": "COc1ccc2c(c1OC)CN(C)CCc1cc3c(cc1C(O)C2)OCO3", "note": "(stereo unspecified)", "inhibition": "-15.6% (inactive)"}, {"smiles": "COc1ccc2c(c1)c(=O)c(Br)c(C)n2Cc1ccccc1", "inhibition": "-17.6% (inactive)"}, {"smiles": "COc1ccc(/C=C2/NC(=O)/C(=C/c3ccc(OC)cc3)C2=O)cc1", "inhibition": "4.5% (inactive)"}, {"smiles": "O=C(CN1C(=O)/C(=C/c2ccccc2)SC1=S)Nc1cccc(C(=O)O)c1", "inhibition": "-1% (inactive)"}, {"smiles": "COC(=O)N(C)c1nc2ccccc2s1", "inhibition": "-5% (inactive)"}, {"smiles": "CCOc1ccc2nc(Nc3nc(O)c(C)c(=O)[nH]3)nc(C)c2c1", "inhibition": "0.7% (inactive)"}, {"smiles": "CCOC(=O)C1=C(C)N=c2s/c(=C\\c3ccc(OCC(=O)O)cc3)c(=O)n2C1c1ccccc1", "note": "(stereo unspecified)", "inhibition": "2.5% (inactive)"}, {"smiles": "Cc1ccccc1NC(=O)CCCN1C(=O)/C(=C/c2cccc3c2OCO3)SC1=S", "inhibition": "4.3% (inactive)"}, {"smiles": "Cc1cc(C)nc(Sc2c(C)nn(-c3ccccc3)c2C)n1", "inhibition": "-0.6% (inactive)"}, {"smiles": "CCOc1cccc(/C=N\\NC(=O)Cc2cccn2C)c1O", "inhibition": "2.2% (inactive)"}, {"smiles": "O=C1NC(=Nc2ccc(Br)cc2)S/C1=C\\c1ccccc1[N+](=O)[O-]", "inhibition": "1.9% (inactive)"}, {"smiles": "Oc1c(Br)ccc(Cl)c1C=Nc1cccc2nsnc12", "inhibition": "117% (active)"}, {"smiles": "O=C1C=C/C(=N\\S(=O)(=O)c2cccc([N+](=O)[O-])c2)c2ccccc21", "inhibition": "78.3% (active)"}, {"smiles": "Cc1ccccc1-n1c(O)c(C=C2C=CC=N2)c(=O)[nH]c1=S", "inhibition": "45.4% (inactive)"}, {"smiles": "CCOC(=O)Cc1csc(NC(=O)CN(C)S(=O)(=O)c2cccc3cccnc23)n1", "inhibition": "-9.4% (inactive)"}, {"smiles": "CCOc1cc(-c2noc(CCC(=O)Nc3cccnc3)n2)ccc1OC", "inhibition": "-11.2% (inactive)"}, {"smiles": "O=C(CCCn1c(=O)c2sccc2n(Cc2ccc(F)cc2)c1=O)NCc1ccco1", "inhibition": "-8.3% (inactive)"}, {"smiles": "O=C(Nc1ncc(Cc2ccc(Cl)c(Cl)c2)s1)c1ccccc1Cl", "inhibition": "3.9% (inactive)"}, {"smiles": "O=C(O)c1cc(-c2ccc(/C=C3/Sc4ccccc4C3=O)o2)ccc1O", "inhibition": "84.4% (active)"}, {"smiles": "CCCCCCCCNC(=O)CCC(=O)O", "inhibition": "-1.5% (inactive)"}, {"smiles": "CCOC(=O)c1sc2ncn(C(C)C(=O)OCC)c(=O)c2c1C", "note": "(stereo unspecified)", "inhibition": "0.5% (inactive)"}, {"smiles": "CC(=O)NN1C(=O)/C(=C\\c2ccc(O)c([N+](=O)[O-])c2)SC1=S", "inhibition": "1.4% (inactive)"}, {"smiles": "C/C(=N\\OCC(=O)N=Nc1c(O)n(CN2CCN(C)CC2)c2ccccc12)c1cccs1", "inhibition": "-0.1% (inactive)"}, {"smiles": "O=C1c2ccccc2-c2onc3ccc(NCc4ccco4)c1c23", "inhibition": "-14.4% (inactive)"}, {"smiles": "O=C(CSc1ccc(C(=O)O)cc1)Nc1ccccc1", "inhibition": "0.1% (inactive)"}, {"smiles": "COc1ccc2c(c1)C1C=CCC1C(C(=O)O)N2", "note": "(stereo unspecified)", "inhibition": "23.5% (inactive)"}, {"smiles": "COc1ccc(C2(O)CC3CCC(C2)N3c2cc(C)nc(-c3ccccc3)n2)cc1", "note": "(stereo unspecified)", "inhibition": "7.5% (inactive)"}, {"smiles": "CC(C)c1ccc(NC2=NS(=O)(=O)c3cc([N+](=O)[O-])ccc32)cc1", "inhibition": "2.8% (inactive)"}, {"smiles": "O=C1NC(=S)N/C1=C/c1cc2c(cc1Cl)OCO2", "inhibition": "0.8% (inactive)"}, {"smiles": "O=C(NC1(O)C(=O)c2ccccc2C1=O)c1ccccc1", "inhibition": "21.6% (inactive)"}, {"smiles": "O=S(=O)(Nc1ncnc2c1oc1ccccc12)c1ccc(Cl)s1", "inhibition": "-12.5% (inactive)"}, {"smiles": "COn1c(C)c(C)c2c3nonc3ccc21", "inhibition": "86.9% (active)"}, {"smiles": "Cc1ccc(-c2nnn(CC(=O)N(Cc3ccccc3)C(C(=O)NC3CCCC3)c3ccncc3)n2)o1", "note": "(stereo unspecified)", "inhibition": "-0.8% (inactive)"}, {"smiles": "O=C(Nc1ccc(-c2nc3ccccc3[nH]2)cc1)c1ccc(Cl)c(Cl)c1", "inhibition": "51.8% (active)"}, {"smiles": "CC(C)(C)C(=O)CC(O)(c1ccccc1)C(F)(F)C(F)F", "note": "(stereo unspecified)", "inhibition": "-1.8% (inactive)"}, {"smiles": "CCC(C)(C)NC(=O)C1CCN(c2nc(C)cc(C)n2)CC1", "inhibition": "-18.2% (inactive)"}, {"smiles": "CCOC(=O)c1c2c(n(Cc3ccccc3)c1C)C(=O)C(=O)c1ccc(Br)cc1-2", "inhibition": "34% (inactive)"}, {"smiles": "NC(=O)C1(N2CCCCC2)CCN(CC(=O)Nc2ccc(Oc3ccccc3)cc2)CC1", "inhibition": "-17% (inactive)"}, {"smiles": "Cc1nc2c3ccccc3n(CC#N)c(=O)n2n1", "inhibition": "-2.1% (inactive)"}, {"smiles": "CCC(=O)c1ccc(N2CCN(C(=O)c3ccc(F)c(F)c3)CC2)c(F)c1", "inhibition": "2% (inactive)"}, {"smiles": "Cc1ccc(-c2ccccc2)n1-c1ccc(Cl)c(C(=O)O)c1", "inhibition": "4.5% (inactive)"}, {"smiles": "O=C1/C(=C\\c2ccco2)CC2CC1C/C(=C/c1ccco1)C2=O", "inhibition": "55.6% (active)"}, {"smiles": "Cn1c(O)c(/C=C2/C=CC=N2)c(=O)n(-c2ccccc2)c1=S", "inhibition": "95.6% (active)"}, {"smiles": "O=C(NC(Nc1ccc([N+](=O)[O-])cc1)C(Cl)(Cl)Cl)c1cccc(I)c1", "note": "(stereo unspecified)", "inhibition": "1.1% (inactive)"}, {"smiles": "COc1ccc(C2SC(C)C(=O)N2c2ccc(C)cc2)cc1", "note": "(stereo unspecified)", "inhibition": "-0.4% (inactive)"}, {"smiles": "C=CCOc1ccc(/C=C2\\C(=O)NC(C)=C2C(=O)OC)cc1OC", "inhibition": "3% (inactive)"}, {"smiles": "CCCOc1cccc(C(=O)Nc2ccc(Br)cc2C(=O)O)c1", "inhibition": "2.6% (inactive)"}, {"smiles": "Cc1nc(=O)c(-c2ccccc2)c(C)n1-c1ccc(O)c(C(=O)O)c1", "inhibition": "-7.4% (inactive)"}, {"smiles": "COc1ccc(/C=N/NC(=O)c2cc(-c3ccc(Cl)cc3)n[nH]2)cc1", "inhibition": "3.6% (inactive)"}]}]}
